High-throughput results from PubChem BioAssay.
sPLA2-III inh – Inhibits HGIII-sPLA2 liposome hydrolysis, primary screen; inhibition, % at 12.2 µM; Q9NZ20; QFRET BODIPY PC-A2 liposome hydrolysis, fluorescence; AID 743126; hit rate 0.56% among 370,000;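 active means inhibition above mean plus 3 SD of compounds lying within the high and low control bounds, cut at about 19% in these data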
Myeloid diff MLP – compounds promoting myeloid differentiation | calls only at 10 µM | hit rate 1% among 360,000 | ER-HoxA9 myeloid progenitors, lysozyme-GFP differentiation, flow cytometry;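 active means normalized GFP-positive differentiation at or above the plate's own cutoff, the solvent-only control mean plus 3 SD; inconclusive means no clear call, values can overlap the other calls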;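 further: cells exposed to compound for four days before flow analysis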
Rtt109 Vps75 – inhibitors of Candida albicans Rtt109/Vps75 histone acetyltransferase | hit rate 0.16% among 330,000 | Q5AAJ8 | purified Rtt109/Vps75, ThioGlo CoA-SH fluorescence, 4 h | inhibition, % at 34.9 µM;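 active means inhibition of at least 50% in every replicate; inconclusive means best replicate reaches 50% inhibition but some replicates fall short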
DAGLB inhibitor – blocks human DAGLB lipase activity | inhibition, % at 5.17 µM | HEK293T DAGLB membrane lysate, EnzChek fluorogenic substrate | AID 504411 | Q8NCG7 | hit rate 0.059% among 340,000; in the data active means inhibition above about 34%
Cardio protect – myocardial damage modulation in H9c2 cells. protection from H2O2 cell death, % at 20 µM. H9c2 cardiomyocytes, H2O2 injury protection, ATPLite, 2 h. hit rate 0.63% among 360,000. AID 588492;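 active means compounds giving at least 50% protection of heart cells from peroxide-induced death in the single-dose screen, raw or plate-pattern-corrected value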
ABHD5 PLIN5 PPI – inhibitors of human ABHD5-perilipin-5 interaction | Q00G26+Q8WTS1 | Split G. princeps luciferase complementation, luminescence, 4 h | inhibition, % at 4 µM | hit rate 0.78% among 360,000;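 active means inhibition above the mean inhibition across every tested compound plus 3 SD, cut at about 22% in these data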
Of the large screens only hits and unclear results are named; the others gave an inactive call. This is a sample that favours compounds with a hit; in the whole collection about 2.9% have one here.

Cc1ccc(S(=O)(=O)N2[C@@H](c3ccc(Cl)cc3)C(C(=O)O)=C[C@H]2CC2CCCC2)cc1	Myeloid diff MLP active
O=C(O)Cn1c2c(c3ccccc31)CSc1ccc(Cl)cc1-2	ABHD5 PLIN5 PPI 23
C/C(=N\NC(=O)c1ccccc1O)C1C(=O)c2ccccc2C1=O	Rtt109 Vps75 inconclusive
COCCNC(=O)C1CC2Cn3c(nc4cc(Cl)c(Cl)cc43)C2N1C (centres undefined)	none
CN(C)c1ccc(C=C2C=CC=C2)cc1	none
CCOC(=O)c1ccc(NC(=O)COC)cc1	none
CCN1CCN(c2nc3ccccc3nc2C(C#N)S(=O)(=O)c2ccc(C)cc2)CC1 (centres undefined)	none
COc1ccc2ccc(O)c(CN(C)CC(=O)Nc3ccccc3C(F)(F)F)c2c1	ABHD5 PLIN5 PPI 22.4
Cc1sc(NC(=O)c2sc3nc4c(C)cccc4cc3c2N)c(C#N)c1C	Myeloid diff MLP active (no result: Rtt109 Vps75)
COc1cc(-c2nc3cc(C)ccn3c2NC2CCCCC2)ccc1-c1ccc(C(C)=O)cc1	Myeloid diff MLP active
CCOc1cccc2cc(-c3cn4cc(C)ccc4n3)c(=O)oc12	none
CCOc1ccc2c(ccc(/C=C/c3cc(C)c4cccnc4c3O)[n+]2C)c1	ABHD5 PLIN5 PPI 26 (no result: sPLA2-III inh)
COc1cccc(OCc2cc(C(=O)N(C)C3CCOCC3)no2)c1	Myeloid diff MLP active
CS(=O)(=O)c1ncc(Cl)c(C(=O)Nc2ccc3ccccc3c2)n1	ABHD5 PLIN5 PPI 77.4 (no result: Rtt109 Vps75)
Fc1cc(F)cc(Nc2nc(Cl)nc(NC3CCCC3)n2)c1	none
CCCCNC(=O)c1cc2nc3c(c(C(F)(F)F)n2n1)CCc1ccccc1-3	none
O=C(CCl)N1c2ccccc2Oc2ccc3ccccc3c21	Myeloid diff MLP active
O=c1c2cc(C(F)(F)F)ccc2sn1-c1ccccc1	none (no result: Rtt109 Vps75)
CCCOc1ccc(C(=O)NNC(=S)NC(=O)CC)cc1	none
Cc1ccc(NC(=O)c2cc3ccccc3oc2=N)cc1	none
CC(C)CCNC(=O)NC(=O)COC(=O)/C=C/c1cccc([N+](=O)[O-])c1	Myeloid diff MLP active
OCCN1CCN(CC(O)COc2ccc(Cl)cc2)CC1 (centres undefined)	none
COc1ccccc1NC(=O)CSc1ccc2nnc(-c3ccc(C)cc3)n2n1	Cardio protect 69.2
Cc1ccc(CNC(=O)CS(=O)Cc2nc(-c3ccccc3F)oc2C)cc1 (centres undefined)	none
CCOC(=O)c1ccc(N2CCCCC2)c(NS(=O)(=O)c2ccc(C)cc2)c1	none (no result: DAGLB inhibitor)
CC1(c2ccc(OCC(N)=O)cc2)NC(=O)NC1=O (centres undefined)	none
Cc1ccc(/C=N/Nc2nc(C(C)(C)C)cs2)o1	none
Cc1ccc(-c2onc3ccc(C(=O)O)cc23)cc1	none
CCOc1ccc(S(=O)(=O)N(C)CCO)cc1-c1nc2c(C(C)(C)C)nn(C)c2c(=O)[nH]1	Cardio protect 56.4
COc1ccc([C@H]2/C=C\CN(S(=O)(=O)/C=C/c3ccccc3)[C@@H](C)C(=O)N2Cc2ccc(F)cc2)cc1	Myeloid diff MLP active
Nc1ccc(N=Nc2ccccc2)c(N)n1	sPLA2-III inh 23.0
CCc1c(C)sc(NC(=O)Cn2nc(C)c([N+](=O)[O-])c2C)c1C(N)=O	none
COc1cc(-c2nnc(-c3ccc(N4CCOCC4)cc3)o2)cc(OC)c1OC	Cardio protect 53
CCN1/C(=C2\OC(=S)N(C)C2=O)C=Cc2ccccc21	none
CC(=O)/C(=N/Nc1ccccc1)Sc1nnc(C(O)c2ccccc2)n1-c1ccccc1 (centres undefined)	Rtt109 Vps75 56.8
CC(=O)N(Cc1ccc(F)cc1)C1=C(NCc2ccccc2)C(=O)c2ccccc2C1=O	Myeloid diff MLP active (no result: sPLA2-III inh)
Cc1ccc(S(=O)(=O)N(C)C[C@H]2Oc3ccc(NC(=O)C4CCCCC4)cc3C(=O)N([C@H](C)CO)C[C@H]2C)cc1	none
CC1CCN(C(c2ccc(N(C)C)cc2)c2nnnn2C(C)(C)C)CC1 (centres undefined)	none
CCCCCCCCCCNC(=O)CCn1[nH]c(=O)c2ccccc2c1=O	none
CCOC(=O)CC[C@H]1CC[C@]2(CCCN(S(C)(=O)=O)C2)O1	none (no result: Myeloid diff MLP, Rtt109 Vps75, DAGLB inhibitor, Cardio protect, ABHD5 PLIN5 PPI)
O=C(NCC1CCCO1)C1CCCN1C(=O)Nc1ccccc1[N+](=O)[O-] (centres undefined)	none
CN(C(=O)c1sc2nc(N3CCOCC3)c3c(c2c1N)CCCC3)c1ccccc1	Cardio protect 60.6
Cc1ccc(N(C(=O)Cn2nnc3ccccc32)C(C(=O)NC2CCCCC2)c2cn(C)nc2C)cc1 (centres undefined)	none
COc1ccc(CCC(=O)Nc2ccc(S(=O)(=O)NC3=NCCCCC3)cc2)cc1	none (no result: Rtt109 Vps75)
CCn1c(SCC(=O)Nc2ccc3c(c2)c2ccccc2n3CC)nnc1-c1ccco1	Rtt109 Vps75 66, ABHD5 PLIN5 PPI 46
COc1ccc(CC(=O)NCc2nnc(SCC(=O)Nc3cccc(F)c3)n2C)cc1	none
Cc1ccc2cc3c(NC(=O)c4cccnc4)nn(C)c3nc2c1	Cardio protect 59
CCN1CCN(S(=O)(=O)c2ccc(Cl)c(C(=O)N(CCc3ccccc3)Cc3ccccc3)c2)CC1	Myeloid diff MLP active
Cc1ccnc(Nc2nc(-c3ccc(O)c(O)c3)cs2)c1	Cardio protect 59.9
CC(=O)Oc1ccc(C(=O)Nc2cccc(-c3nnc(-c4ccco4)o3)c2)cc1	Myeloid diff MLP active
CCOC(=O)c1oc2ccccc2c1NC(=O)c1cccc(OC)c1	none
COc1ccc(C(=O)N=c2sc3ccccc3n2C)cc1	none
Cc1cccc2cc3c(N)c(C(=O)N4CCc5ccccc54)sc3nc12	Myeloid diff MLP active (no result: Rtt109 Vps75)
Clc1cccc(CNc2nc(-c3ccccn3)nnc2-c2ccccc2)c1	none (no result: Myeloid diff MLP, Rtt109 Vps75, DAGLB inhibitor, Cardio protect, ABHD5 PLIN5 PPI)
C=CCN1C(=O)/C(=C/c2cccs2)S/C1=N\S(=O)(=O)c1ccc(F)cc1	Myeloid diff MLP active
Cc1cc(NC(=O)CC2CCCC2)ccc1Br	none
COc1ccc(CCNC(=O)CN2C(=O)NC3(CCCCC3C)C2=O)cc1 (centres undefined)	Rtt109 Vps75 51.1
O=C(/C=C/c1cccnc1)c1ccc(NC(=O)c2cccc(Br)c2)cc1	ABHD5 PLIN5 PPI 50 (no result: Myeloid diff MLP)
Nc1c(N(CCC2=CCCCC2)C(=O)c2ccc([N+](=O)[O-])o2)c(=O)[nH]c(=O)n1Cc1ccccc1	Myeloid diff MLP active
Oc1c(Br)cc(Br)cc1C=Nc1cccnc1	Cardio protect 51.7
O=C(COC(=O)c1ccc([N+](=O)[O-])o1)Nc1cccc(S(=O)(=O)N2CCOCC2)c1	none
CCOC(CCn1c(SCc2cccc([N+](=O)[O-])c2)nc2ccccc2c1=O)OCC	Myeloid diff MLP active
CC1CCN(CC(=O)Nc2ccc(S(=O)(=O)N3CCCC(C)C3)cc2)CC1 (centres undefined)	none
CCOC(=O)CC1CCCCN1C(=O)CCCn1nnnc1CN1CCOCC1 (centres undefined)	none
Cn1c(-n2c(CCCN3C(=O)c4ccccc4C3=O)nc3ccccc3c2=O)nc2ccccc21	Cardio protect 101.3
COc1ccc(/C=N/NC(=O)c2c(C)n(C)c3ccc(OC)cc23)c(OC)c1	none
CC1CCC2(CC1)NC(=S)N(c1ccccc1)N2 (centres undefined)	Rtt109 Vps75 95
